# PubChem BioAssay AID602144 (Vanderbilt Specialized Chemistry Center, 2011)
# The source made the active and inactive calls. Rule as the data show it: active = remaining activity below about 50%; inactive = the rest.
# Target: Phospholipase D1 (Homo sapiens) (UniProt Q13393)
# Assay: PLD1 inhibitors in cells, Calu-1 cells, single concentration (AID 602144);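 also: tested at 200 nM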
# Conditions: cellular PLD1 activity, active compounds read low
# Chain of Phospholipase D1 (Homo sapiens) (Q13393 whole entry, looked up): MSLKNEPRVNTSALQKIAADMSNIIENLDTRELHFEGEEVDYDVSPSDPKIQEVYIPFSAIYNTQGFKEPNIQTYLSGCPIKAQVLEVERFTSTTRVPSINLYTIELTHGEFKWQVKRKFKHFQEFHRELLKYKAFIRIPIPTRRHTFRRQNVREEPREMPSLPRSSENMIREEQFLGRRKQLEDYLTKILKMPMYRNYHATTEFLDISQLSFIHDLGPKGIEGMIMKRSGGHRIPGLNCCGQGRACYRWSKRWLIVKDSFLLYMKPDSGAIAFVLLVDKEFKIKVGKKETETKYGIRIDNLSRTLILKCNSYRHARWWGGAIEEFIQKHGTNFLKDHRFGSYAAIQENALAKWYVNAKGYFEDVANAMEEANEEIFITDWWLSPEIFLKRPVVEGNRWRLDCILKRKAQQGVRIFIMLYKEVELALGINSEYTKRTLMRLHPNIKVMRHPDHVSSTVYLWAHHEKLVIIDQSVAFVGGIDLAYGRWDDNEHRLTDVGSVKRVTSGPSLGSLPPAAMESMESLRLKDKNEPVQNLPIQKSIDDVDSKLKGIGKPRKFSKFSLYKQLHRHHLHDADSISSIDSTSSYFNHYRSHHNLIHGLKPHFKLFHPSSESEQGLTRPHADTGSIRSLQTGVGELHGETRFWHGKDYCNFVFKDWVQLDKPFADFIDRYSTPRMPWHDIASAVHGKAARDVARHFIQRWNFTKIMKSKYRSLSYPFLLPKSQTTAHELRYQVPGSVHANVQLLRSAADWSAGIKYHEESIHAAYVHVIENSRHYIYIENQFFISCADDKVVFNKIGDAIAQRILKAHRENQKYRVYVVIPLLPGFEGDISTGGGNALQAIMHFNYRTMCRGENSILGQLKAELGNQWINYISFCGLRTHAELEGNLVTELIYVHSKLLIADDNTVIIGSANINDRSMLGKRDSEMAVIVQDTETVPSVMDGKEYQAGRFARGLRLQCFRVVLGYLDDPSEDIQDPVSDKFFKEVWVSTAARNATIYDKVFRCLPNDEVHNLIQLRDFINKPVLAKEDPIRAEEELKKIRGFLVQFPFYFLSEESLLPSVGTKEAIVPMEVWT
# Chain of Phospholipase D1 (Homo sapiens) (Q13393 whole entry, looked up): as above
row,SMILES,remaining activity
1,O=c1[nH]c2ccccc2n1C1CCN(CCNS(=O)(=O)c2cccc3cccnc23)CC1,121% (inactive)
2,CN(CCN1CCC(n2c(=O)[nH]c3ccccc32)CC1)C(=O)c1ccc2ccccc2c1,75.5% (inactive)
3,O=C(NCCN1CCC2(C=Cc3ccccc32)CC1)[C@H]1C[C@@H]1c1ccccc1,107% (inactive)
4,O=c1[nH]c2ccccc2n1C1CCN(CCNS(=O)(=O)c2ccc(OC(F)(F)F)cc2)CC1,117% (inactive)
